Growth data for 39 compounds are collected here from PubChem BioAssay (NCI).

“And” between values parts separate entries of the source, which are not always exact repeats. Identical values can stand only once. The panel holds about 83,000 compounds, 20% with a hit somewhere; the sample as a whole holds those more often.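 Assay: single dose, 48 h. Readout: percent growth (0 = no net growth; negative = cell death). Active: <10.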 Values without a mark were called inactive. The source made the active and inactive calls.

In the first test the test system is HL-60(TB) leukemia. Briefly: NCI-60 one-dose screen, 48 h (100 = growth as untreated, 0 = no growth, -100 = all killed). The note with it: 10 µM. As for the experimental part: Growth inhibition of the HL-60(TB) human tumor cell line is measured as a screen for anti-cancer activity. Cells are grown in 96 well plates and exposed to the test compound for 48 hours. Compounds are tested at a single concentration, which is 10^-5 M for most compounds. The reported endpoint is percent growth (GI% or GIPRCNT), where numbers from 0 - 100% represent growth inhibition, and numbers from -100% - 0 represent cell death. For example, a value of 40 represents 60% growth inhibition. A value of 0 means no net growth occurred over the course of the experiment. A value of -40 indicates 40% of cells at the beginning of the experiment died by the end of the experiment. A value of -100 means all cells are dead at the end of the experiment.
NCI-60 Human Tumor Cell Lines Screen was performed using the standard one-dose NCI protocol, which is described in more detail at https://dtp.cancer.gov/discovery_development/nci-60/default.htm.
Compounds with GIPRCNT values below 10 were considered active. Activity score was based on GIPRCNT using the following formula: […]
Score is 0 for GIPRCNT values of 100 or above, 50 for GIPRCNT values of 0, and 100 for GIPRCNT values of -100.
With `O=C(/C=C/c1cccc(Oc2ccc(Cl)cc2)c1)c1ccccc1`, the growth was 73.9%.

Staying with this test, now noted: 10 µM unless noted.
Consider `CCOC(=O)C(C#N)Cc1ccccc1` (stereo not given), for which the growth is 104%. As to `Cn1c(=O)c2c(nc(NC3=NS(=O)(=O)c4ccccc43)n2CC(=O)N2CCc3ccccc32)n(C)c1=O`, the growth is 111%. For `C=CCc1c(O)c(C(=O)/C=C/c2ccc(Cl)cc2)c(OC)c2ccoc12`, the growth was 25.4%. Take `Nc1nc2c(nnn2C2CC(O)C(CO)O2)c(=O)[nH]1` (stereo not given): the growth was 28.4%. Consider `CCCCCCN(CCCCCC)c1ccc(/C=C2/SC(=O)N(c3nc(N4CCCC4)nc(N4CCCC4)n3)C2=O)c(C)c1`, for which the growth is 20.2%. The same measure, in the same setting: the result for `O=[N+]([O-])c1ccc(Oc2ccccc2)cc1` reads 96.8% and 79.2%; that for `O=[N+]([O-])c1ccc2c(c1)Cc1cc(F)ccc1-2`, 114%; that for `c1ccc2cc3nc4cc5ccccc5cc4nc3cc2c1`, 90.5%.

As to `COCC(=O)NC/C=C/c1ccc2ncnc(Nc3ccc(Oc4ccc(C)nc4)c(C)c3)c2c1`, the growth is 22.2%. Take `COc1cccc(CNc2ncnc3c2ncn3C2OC(CO)C(O)C2O)c1O` (stereo not given): the growth was -47% (active).

Take `COc1c(B(O)O)cccc1-c1nc2ccc3n[nH]c(F)c3c2c2c1CCCC2`: the growth is 20%. Same read-out and setting: the result for `CC(C)C[C@H](NC(=O)[C@@H](Cc1ccccc1)n1ccc(Nc2ccccc2)cc1=O)B(O)O` reads -7.72% (active).

With `N#C/C(=N\Nc1ccc(Cl)cc1)C(=O)C1CC1`, the growth is 62.8%. Same read-out and setting: the result for `O=C(CSc1nc2ccc([N+](=O)[O-])cc2[nH]1)Nc1ccc(F)c(Cl)c1` reads 10.7%; that for `CC[C@@H](C[C@H](CCO)c1ccccc1)c1cc2ccccc2o1`, 92.5%. Regarding `N#CC1c2ccccc2C=CN1C(=O)CCCl` (stereo not given), the growth was 65.5%. As to `COc1ccc(C2=CC(c3cc(OC)c(OC)c(OC)c3)NC(=O)N2)cc1OC` (stereo not given), the growth is 2.95% (active). With `Cc1cc(CC(=O)O)n(C)c1C(=O)c1ccc(Cl)cc1`, the growth was 105%. Take `CCOC(=O)CSc1ncnc2c1c(-c1ccccc1)c(-c1ccccc1)n2-c1ccc(C)cc1`: the growth was 55.9%. On to `CC(=O)NCC(=O)c1ccc([N+](=O)[O-])cc1`, for which the growth is 103%. On to `O=C(O)/C(=C\c1ccc(Cl)cc1)c1ccc(Cl)cc1`, for which the growth is 53.3%. As to `C=C1C(=O)O[C@H]2[C@H]1CC/C(Cn1cc(CNCCc3c[nH]c4ccccc34)nn1)=C\CC[C@@]1(C)O[C@@H]21`, the growth was 26.1%. On to `Cn1c(N)c(N=O)c(=O)n(C)c1=O`, for which the growth is 105% and 89.8%.

Consider `CCc1cccc2c3c(sc12)C(c1ccc(F)cc1)C(C#N)=C(N)O3` (stereo not given), for which the growth was 1.86% (active). With `COc1ccc2c(c1)C(=O)c1c-2c(OCCN(C)C)nc2cc(OC)ccc12`, the growth was 27.2%. As for `CSC1=NC(=Nc2c(C)cccc2C)C2(CCC(C(C)(C)C)CC2)N1c1ccc(Cl)cc1` (stereo not given), the growth was 53.4%.

For the compound `NC(=S)N/N=C/Cc1ccccc1`, the growth is 47.2%. On the same count and under the same terms, the result for `C#Cc1cccc(NC(=O)Nc2ccc(NC(=O)CCl)cc2)c1` reads 0.172% [8.25 µM] (active); that for `C=C(C)[C@@H]1CC[C@]2(C(=O)NCCNCCNC(=O)OC(C)(C)C)CC[C@]3(C)[C@H](CC[C@@H]4[C@@]5(C)CCC(=O)C(C)(C)[C@@H]5CC[C@]43C)[C@@H]12`, -14.3% [100 µM] (active). Same read-out and setting: with `CC1(C)CC[C@]2(C(N)=O)CC[C@]3(C)C(=CC[C@@H]4[C@@]5(C)C/C(=C/c6ccncc6)C(=O)C(C)(C)[C@@H]5CC[C@]43C)[C@@H]2C1` the figure was -19.2% [100 µM] (active). `CN1CCN(CCCOc2cccc3nc(Nc4ccc(Cl)c(F)c4)ccc23)CC1`: the growth was 61.9%. As for `CCN(CC)CCNC(=O)c1ccc(NCN2C(=O)NC(c3ccccc3)(c3ccccc3)C2=O)cc1`, the growth is 107% and 105%. `COc1ccc(-c2nsc3c2NC(=O)CC3c2cccc(Cl)c2)cc1` (stereo not given): the growth was -19.2% (active). Consider `Nc1c(C(=O)Nc2ccccc2Cl)sc2nc3c(cc12)C(O)CCC3` (stereo not given), for which the growth is 0.926% (active).

In the case of `COC(=O)CCC1=C(C)C2=NC1=CC1=NC(=CC3=NC(=Cc4[nH]c(/c(=C(/C)O)c4C)=C2)C(C(C)=O)=C3C)C(C)=C1CCC(=O)OC`, the growth is 78.2%.

For the compound `C=C(C)[C@@H]1CC[C@]2(C(=O)OC)CC[C@]3(C)[C@H](CC[C@@H]4[C@@]5(C)C/C(=C/c6ccc(OC)cc6)C(=O)C(C)(C)[C@@H]5CC[C@]43C)[C@@H]12`, the growth is 87.6%. With `COc1cccc(-c2nc3sccn3c2-c2ccnc(NCCCNS(=O)(=O)c3ccccc3)n2)c1`, the growth is 39.9%. The same measure, in the same setting: the result for `Cc1ccc(C(C)C)cc1C(=O)C[n+]1ccccc1` reads 115%.

The same test, now with this note: 100 µM.
On to `O=C(/C=C/c1cccc(Oc2ccc(Cl)cc2)c1)c1ccccc1`, for which the growth was -51.8% (active).
